HCV inh: inhibitors of hepatitis C virus infection; Huh7.5.1 HCVcc-Cre infection, luciferase reporter, 44 h; Potency, µM (top dose mostly 41.8 µM), without a hit: at the top dose activity change, negative = inhibition, actives largely listed as inhibitors; actives 3.4% (n = 340,000); active = well fitted inhibition curve with a large enough effect; inconclusive = small, poorly fitted or top-dose-only effect, or another doubt; inactive = no such curve, though single readings can be large or run the other way; also: potency is read from the fitted curve at half-maximal effect
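Seed cells (1,000/well) for 4 h; treat with compound and infect with HCVcc-Cre, moi about 0.5. Incubate 44 h, then detect luciferase activity.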
HCMV antiviral: inhibitors of human cytomegalovirus | HFF cells, HCMV-luciferase reporter, 72 h; hits give low values | activity change, negative = inhibition, % at 57.5 µM | actives 4.5% (n = 410,000) | AID 1259415; in the data active = activity change below about -60%; inconclusive = no clear call, values can overlap the other calls; inactive = above about -39%
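Compounds were evaluated in HFFs infected with an HCMV luciferase reporter virus (MOI 1 PFU/cell). Luciferase in lysates collected 72 h post infection served as the replication measure.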
Lassa entry inh: blocks Lassa virus binding to or entry into cells | Lassa virus pseudotype entry inhibition, cell reporter | Potency, µM (highest dose often 37.9 µM), inactives show top-dose activity change, negative = inhibition, most hits filed as inhibitors | actives 1.2% (n = 300,000); calls by dose curve; tested in HEK293 cells; also: potency is read from the fitted curve at half-maximal effect; nearly all actives have a fitted effect of over 50% in size
FMDV antiviral: foot and mouth disease virus antiviral activity. FMDV antiviral cell-based qHTS. Potency, µM (titrated, usually from 57.9 µM), for the others: at the highest dose activity change, negative = inhibition, usual class: inhibitors. actives 1.2% (n = 410,000); calls by dose curve; tested in HEK293T cells; also: read-out not given here; potency is read from the fitted curve at half-maximal effect; nearly all actives have a fitted effect of over 45% in size
MARV entry inh: Marburg virus entry inhibition; Marburg virus pseudotyped entry inhibition, cell reporter; Potency, µM (doses to about 37.8 µM), without a hit: at the highest dose activity change, negative = inhibition, hits mostly inhibitors; actives 1.8% (n = 300,000); AID 540276; calls by dose curve; tested in HEK293 cells; also: potency is read from the fitted curve at half-maximal effect
Numbers without * were called inactive; u = inconclusive; x = not tested or not shown; ! = a repeat was not active; [ ] = another dose, or the depositor's remark. Hits are enriched below; roughly 7.9% of the tested compounds scored in any of these assays. % is scaled to controls: 0 for no effect and ±100 for the full control effect.

SMILES	HCV inh	HCMV antiviral	Lassa entry inh	FMDV antiviral	MARV entry inh
O=C(C1CC1)N1CCN(c2nc3ccc(F)cc3s2)CC1	x	25	10%[46.1 µM]	19%	x
CC(=O)c1ccc(NC(=O)c2ccc(CN3C(=O)CCn4nc(C)cc43)cc2)cc1	x	0	24%[46.1 µM]	15%	x
CCCCN(CCCNC(=O)c1cc(Nc2cccc(SC)c2)nc2ccccc12)Cc1ccccc1	x	-99*	u	0%	-2%[46.1 µM]
CCCCCCN1C[C@@H](n2cc(-c3ccc(F)cc3)nn2)[C@H](O)C[C@@H]1c1ccccc1	x	1	x	-10%	x
CCOc1ccc(C(=O)N[C@H](C(=O)Nc2ccc(OC)c(S(=O)(=O)N3CCOCC3)c2)C(C)C)cc1	-19%	-26	x	-1%	x
COc1ccccc1CNS(=O)(=O)c1ccc(-c2cc(C)no2)cc1	u	-60*	x	u	x
CN1c2ccccc2C(C)(C)[C@]12C=Cc1cc(O)ccc1O2	13µM*	u	-16%	u	u
COCCN(C(=O)CNC(=O)c1ccco1)C(C(=O)NC1CCCC1)c1ccccc1F (stereo not drawn)	-5%	17	-15%	17%	-2%[46.1 µM]
CC(C)[C@H](N)c1cn([C@@H](CO)C(=O)N2CCNCC2)nn1	15%	9	x	-14%	x
COC(=O)c1ccccc1NC(=O)c1cn2c3c(ccc(Cl)c3c1=O)OC(C)C2 (stereo not drawn)	x	0	-6%[46.1 µM]	-8%	x
CCOC(=O)c1c(-c2ccc(C)cc2)cn2ccccc12	10µM*	17	1%	0%	0%
CCN(c1ccccc1)S(=O)(=O)c1cc(C(=O)Nc2ccccc2Cl)ccc1F	u	-63*	u	u	u
COc1ccc(C(=O)C2CCCN(Cc3sc(N4CCCC4)nc3Cl)C2)c(OC)c1 (stereo not drawn)	u	-72*	x	u	x
Cc1n[nH]c(C)c1S(=O)(=O)N1CCCC(C(=O)Nc2nccs2)C1 (stereo not drawn)	-12%	-98*	-1%	0%	u
O=C(CN1CCCCCC1)Nc1ccccc1	10%	-36	1%[46.1 µM]	-1%	u
Cc1cc(C)c2c(ccc3cccc[n+]32)c1	1µM*	u	-19%	u	u
CCCNC(=O)[C@H]1[C@H](CO)[C@H]2Cn3c(ccc(-c4ccc(F)cc4)c3=O)[C@@H]1N2C(=O)NC(C)C	x	-12	x	x	x
Cc1ccc(C(=O)Nc2nc3ccccc3[nH]2)cc1	2%	-84*	u	11µM*	1.4µM*
CCOC(=O)Cc1csc(NC(=O)/C=C/c2cccc(Br)c2)n1	11µM*	-39	u	u	u
Cc1ccc(O)c(-c2cc(-c3cccc(F)c3)n[nH]2)c1	10µM*	69	u	36%	u
Cc1cc(C)nc(NS(=O)(=O)c2ccc(N)cc2)n1	-7%[8.37 µM]	-66*	7%	31%	13%
CCOC(=O)N1CCN(C(=O)C(C)N(c2ccc(Oc3ccccc3)cc2)S(C)(=O)=O)CC1 (stereo not drawn)	u	-65*	-28%	u	-26%
CCOc1ccccc1NC(=O)C(OC(=O)c1ccc(N(C)C)cc1)c1ccccc1 (stereo not drawn)	11µM*	-32	u	-16%	u
CCOc1ccc(C(C)=O)cc1COC(=O)c1cc([N+](=O)[O-])ccc1N1CCOCC1	u	-25	-1%	-21%	u
Cc1cccc(CNC(=O)c2cnn(-c3nccc(-c4cc5ccccc5o4)n3)c2C2CC2)n1	x	x	x	-22%	x
SMILES	HCV inh	HCMV antiviral	Lassa entry inh	FMDV antiviral	MARV entry inh
CCN(CC)S(=O)(=O)c1ccc(C)c(NC(=O)CNCc2ccccc2OC)c1	u	-24	u	u	4.5µM*
COc1ccc(N2CCN(c3ccc(N4C(=O)COCC4=O)cc3[N+](=O)[O-])CC2)cc1	-28%	-25	16%	u	u
COc1ccc(-c2nc3c(c4c2C[C@H](c2ccccc2)OC4)CN(S(=O)(=O)c2ccc(Cl)c4nonc24)CC3)c(C)c1	x	x	u	x	1%[14.2 µM]
Cc1ccc(NC(=O)c2cc(=O)c3ccccc3o2)cc1S(=O)(=O)N1CCCCC1	u	-69*	-23%	25µM*	-21%[46.1 µM]
Cc1ccc(-n2nc(C)c3c(C(=O)NCCc4ccccc4)cc(C)nc32)cc1	x	4	-15%[46.1 µM]	-6%	x
Cc1ccc(C(=O)Nc2ccc(CC(=O)O)cc2)o1	12%	-29	-5%	-11%	-11%
O=S(=O)(c1cccc(-c2csc(N/N=C/c3ccco3)n2)c1)N1CCOCC1	u	u	x	28µM*	x
CC(=O)c1c(C)[nH]c(C(=O)N2CCN(S(=O)(=O)c3ccc(C)cc3C)CC2)c1C	-11%	8	x	-26%	x
Cc1ccc(S(=O)(=O)Cc2ccc(C(=O)N3CCCCCC3)o2)cc1	-14%	-63*	x	-14%	x
COc1ccc(NC(=O)CSc2nc(-c3ccccc3)nc3c2Cc2c(CO)cnc(C)c2O3)cc1Cl	x	4	-6%[46.1 µM]	-12%	x
CCOc1ccc(CCN2C(=S)N([C@@H](CC(C)C)CN3CCCC3CN3C(=S)NC[C@@H]3CC(C)C)C[C@@H]2Cc2ccc(O)cc2)cc1 (stereo partly drawn)	0.56µM*	-40	x	-23%	x
O=C(/C=C/c1cccs1)N1CCOCC1	28%	83	12%	7%	15%
O=C(NCC(c1ccccc1)c1ccccc1)c1nn(-c2ccccc2Cl)nc1CO	x	-92*	u	u	-28%[46.1 µM]
CCc1ccccc1NC(=O)CSc1ncc(S(=O)(=O)c2ccccc2)c(N)n1	x	-14	1%[46.1 µM]	-26%	x
CC(=O)OC[C@H]1O[C@@H](ON=C2C[C@@H](O)[C@@H](O)[C@@H]3[C@H]4C(=O)N(Cc5ccccc5)C(=O)[C@@H]4CC[C@@H]23)[C@H](OC(C)=O)[C@@H](OC(C)=O)[C@H]1OC(C)=O	x	x	u	x	-9%[14.2 µM]
CCC(=O)C1=C(c2ccc(F)cc2)N(C(=O)CC)n2c(nnc2-c2ccc(OC)cc2)S1	x	5	u	u	x
COc1ccc(NS(=O)(=O)c2cc(NC(=O)c3cccnc3Cl)ccc2N2CCCC2)cc1	u	10	x	72%	x
O=C(Nc1ccnn1C1CCN(C(=O)c2ccccc2C(F)(F)F)CC1)C1CC1	5%	-78*	u	15%	-1%
CN(C)c1ccc(CNC(=O)c2cc3ccccn3n2)cc1	x	78	u	29%	x
O=C1c2ccccc2C(=O)c2c1ncn2-c1ccccc1	u	-68*	-3%	-15%	u
COc1cccc(NC(=S)N(Cc2ccccn2)Cc2ccccc2Cl)c1	u	-60*	u	23%	u
CNCCCN1c2ccccc2CCc2ccccc21	u	-17	-12%	-7%	1.3µM*
Cc1cc(Cl)ccc1OCC(=O)N1CCN(C)CC1	9%	45	12%	10%	14%
CC1(c2ccccc2)NC(=O)N(CC(=O)Nc2ccc(C(N)=O)cc2)C1=O (stereo not drawn)	11%	-62*	9%[46.1 µM]	-20%	29%[46.1 µM]
Cc1c(Cl)cccc1NC(=O)Cn1nnc(-c2nc(-c3ccccc3)no2)c1N	x	-11	15%[46.1 µM]	2%	x
CCN1CCN(CCNC(=O)c2ccc3c(c2)N(Cc2cccc(Cl)c2)C(=O)c2ccccc2S3=O)CC1 (stereo not drawn)	u	-73*	u	27%	u
COc1cc(-c2cccc([C@H]3[C@@H]4C=CC[C@@H](C)[C@@H]4C(=O)N3Cc3ccccc3)c2)cc(OC)c1OC	10µM*	-2	x	-2%	x
CCOC(=O)N1CCN(CC(=O)Nc2ccc(Oc3ccccc3)cc2)CC1	-17%	-29	0.56µM*	u	-27%
COc1cc(-c2nc3ccc(N4CCN(C)CC4)cc3[nH]2)cc(OC)c1OC	7.9µM*	91	u	-1%	u

Source: PubChem (National Center for Advancing Translational Sciences (NCATS))
